Screens deposited in PubChem BioAssay by several laboratories.
Anthrax LF prot: inhibitors of Bacillus anthracis lethal factor protease. P15917. multiplex microsphere protease cleavage assay, LF. inhibition, % at 10 µM. hit rate 0.12% among 360,000
Target sequence (P15917 whole entry, looked up): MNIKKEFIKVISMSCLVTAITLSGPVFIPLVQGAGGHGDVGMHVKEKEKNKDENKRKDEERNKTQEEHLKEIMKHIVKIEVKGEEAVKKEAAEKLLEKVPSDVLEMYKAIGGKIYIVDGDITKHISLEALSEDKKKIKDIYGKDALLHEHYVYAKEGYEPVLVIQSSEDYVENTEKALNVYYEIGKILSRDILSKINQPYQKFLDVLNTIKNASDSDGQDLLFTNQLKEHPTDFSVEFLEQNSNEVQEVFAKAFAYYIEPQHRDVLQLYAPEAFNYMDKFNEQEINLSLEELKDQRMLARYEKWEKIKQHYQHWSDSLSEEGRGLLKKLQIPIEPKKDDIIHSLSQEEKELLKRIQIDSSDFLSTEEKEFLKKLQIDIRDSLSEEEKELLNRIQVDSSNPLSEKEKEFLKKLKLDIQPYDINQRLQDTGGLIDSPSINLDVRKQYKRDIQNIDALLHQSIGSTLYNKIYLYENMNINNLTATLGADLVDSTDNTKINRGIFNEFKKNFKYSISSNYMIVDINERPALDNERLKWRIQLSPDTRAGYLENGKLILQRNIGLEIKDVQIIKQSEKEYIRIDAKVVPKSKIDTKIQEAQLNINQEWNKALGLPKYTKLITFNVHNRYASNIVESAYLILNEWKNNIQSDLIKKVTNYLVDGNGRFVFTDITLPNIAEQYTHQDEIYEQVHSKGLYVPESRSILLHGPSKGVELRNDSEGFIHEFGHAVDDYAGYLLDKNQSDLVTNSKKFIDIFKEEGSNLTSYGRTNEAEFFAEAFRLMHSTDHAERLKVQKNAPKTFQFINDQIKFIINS
BoNT-F LC inh: BoNT F light chain protease inhibition; AID 588497; hit rate 0.22% among 360,000; Multiplex microsphere protease cleavage assay, flow cytometry; inhibition, % at 10 µM; in the data active means inhibition above about 35%, passing the limit was not always enough; inconclusive means no clear call, values can overlap the other calls
Bead autofluor: compound fluorescence in toxin protease inhibitor counterscreen; compound autofluorescence counterscreen, microsphere flow cytometry; hits give high values; AID 624483; fluorescence intensity (concentration not given with the values); hit rate 3.1% among 360,000; in the data active means fluorescence intensity above about 16000; inconclusive means no clear call, values can overlap the other calls
MazEF act: increases E. coli MazEF RNase cleavage of RNA. FAM/BHQ RNA-DNA oligo cleavage fluorescence, 5 h. activation, % at 20 µM. hit rate 0.32% among 350,000. AID 504720. P0AE70; in the data active means activation above about 50%
BoNT A protease: BoNT A light chain protease inhibition. hit rate 0.17% among 360,000. multiplex microsphere protease substrate cleavage, flow cytometry. inhibition, % at 10 µM
Hits are given with their value; n = inactive; u = inconclusive; x = no result shown. Compounds with a hit are over-represented: about 3.6% of the library has one in this group of screens. Unless noted, no stated cut-off is given here; in the data, active means inhibition above about 30%; inconclusive means no clear call, values can overlap the other calls; inactive means below that.

SMILES	Anthrax LF prot	BoNT-F LC inh	Bead autofluor	MazEF act	BoNT A protease
CCOc1ccc(CNC(=O)Cn2ccc3cc(S(=O)(=O)N4CCCCCC4)ccc32)cc1	x	x	x	n	x
Cc1cccc(-n2cccc2)c1C#N	n	n	n	n	n
CCCCNC(=O)CSc1nc2ccccc2c(=O)n1C1CCCC1	n	n	19876	n	n
O=C(c1ccc2oc(Cc3ccc(Cl)cc3)nc2c1)N1CCCCC1CCO (stereo not given)	n	n	n	n	n
COc1ccc(-n2cnnc2SCC(=O)N(C)C2CCS(=O)(=O)C2)cc1 (stereo not given)	n	n	23013	n	n
COc1ccccc1NC(=O)CSc1nnc(-c2ccccn2)n1Cc1ccco1	n	n	n	n	n
COC(=O)[C@@]1(C(C)C)N=C(c2cc(OC)c(OC)c(OC)c2)[C@]2(O1)C(=O)N(Cc1ccc(OC)cc1)c1ccc(Br)cc12	n	n	n	x	n
CN(Cc1cn(Cc2ccc(Cl)cc2)nn1)C1CN(Cc2cn(Cc3ccc(Cl)cc3)nn2)S(=O)(=O)C1 (stereo not given)	n	n	n	x	n
Nc1nc(N)c2cc(S(=O)(=O)c3ccc4ccccc4c3)ccc2n1	n	n	n	53	n
CCCSC1=C(C#N)C(c2ccccc2OCC)CC(=O)N1 (stereo not given)	n	n	23587	n	n
O=C(c1ccco1)n1nc(-c2ccccc2)nc1SCc1ccccc1	n	n	u	n	n
O=C(Nc1c(F)cc(F)cc1Br)c1cccnc1	n	n	23919	n	n
O=C(O)c1ccc2c(c1)C(=O)N(Cc1ccc3c(c1)OCO3)C2=O	n	n	23047	n	n
COc1cc2oc(=O)cc(CN3CCN(C(C)=O)CC3)c2cc1Cl	n	n	n	x	n
COc1ccc(CCN2C(=O)C3C4C=CC(C3C2=O)C2C(=O)N(CCc3ccc(OC)c(OC)c3)C(=O)C42)cc1OC (stereo not given)	n	n	19991	n	n
CCc1c(C)nc2cc(-c3ccccc3)[nH]n2c1=O	n	36.2	n	n	n
N#C/C(=C/c1ccc(F)cc1)c1nc(CCN2C(=O)c3ccccc3C2=O)cs1	n	n	16963	n	n
CC1Cc2cc(S(=O)(=O)NCCC(=O)N(C)Cc3ccccc3)ccc2N1C(=O)C1CC1 (stereo not given)	n	n	n	n	n
NC(=O)C1CCN(c2ccc(S(=O)(=O)N3CCCCC3)cn2)CC1	n	n	n	n	n
O=C(Cn1c(C(F)(F)F)nc2ccccc21)N=Nc1c(O)[nH]c2ccc(Br)cc12	n	n	n	n	n
Clc1cccc(CNCCCSc2ncccn2)c1Cl	n	u	n	n	n
COc1ccc(N(CC(=O)N2CCc3ccccc3C2)S(C)(=O)=O)cc1OC	n	n	16881	n	n
CCOCC(=O)Nc1ccc2c(c1)N(S(=O)(=O)c1cccs1)CCC2	n	u	n	n	n
OCCNCc1c(OCc2ccc(Cl)cc2)ccc2ccccc12	n	u	n	n	n
CC(C)N(C)C1CCN(C(=O)Nc2ccc(Cl)cc2)CC1	n	n	23132	n	n
SMILES	Anthrax LF prot	BoNT-F LC inh	Bead autofluor	MazEF act	BoNT A protease
COc1ccccc1CC(=O)Nc1ccccc1O	n	n	20480	n	n
Fc1ccc(CSc2nncn2NCc2ccccc2)cc1	n	n	21851	n	n
N#C/C(=C/c1ccc(-c2ccccc2[N+](=O)[O-])o1)C(N)=O	n	n	n	54.2	n
CC(=NOC(=O)c1ccc(Cl)cc1)c1nccs1	n	n	n	x	n
O=C(NCc1ccccc1)C1CC(=O)N(C2CCCCC2)C1 (stereo not given)	n	n	n	n	n
Cc1ccc(-c2csc3ncnc(SCC(=O)c4ccc5c(c4)OCCO5)c23)cc1	n	n	19619	n	u
O=C(c1cccc(S(=O)(=O)N2CCOCC2)c1)N1CCCCCC1	n	n	23147	n	n
O=C(/C=C/c1ccccc1)N1CCCN(C(=O)/C=C/c2ccccc2)CC1	n	n	20323	n	n
CCn1c(=O)n(CC(=O)N2CC(C)CC(C)C2)c(=O)c2ccccc21 (stereo not given)	n	n	20034	n	n
COC(=O)c1ccc(Oc2nc(Nc3ccc(C)c(C)c3)nc(N(C)C)n2)cc1	n	n	24525	n	n
O=C(OCCN1C(=O)c2ccccc2C1=O)c1cc(S(=O)(=O)N2CCOCC2)ccc1F	n	n	n	n	n
C=CCn1c(SCC(=O)NCC2CCCO2)nc2scc(-c3ccc(OC)cc3)c2c1=O (stereo not given)	n	n	n	n	n
CC(=O)NCCNC(=O)[C@H](Cc1ccccc1)NC(=O)c1cccs1	n	n	20647	n	u
Cc1ccc(C)c(OCCn2cc(/C=C(\C#N)C(=O)NCC3CCCO3)c3ccccc32)c1 (stereo not given)	n	n	n	n	n
COc1ccc(-c2nnc(SC(C)C(=O)Nc3nccs3)n2-c2ccccc2)cc1OC (stereo not given)	n	n	n	n	n
COc1ccc(/C=C(\C#N)C(=O)N2COCC2(C)C)cc1	n	u	n	n	n
Cc1cccc(C(=O)Nc2cccc3cccnc23)c1	n	n	n	n	n
CC(C)OCCCNC(=O)c1ccc(CS(=O)(=O)Cc2ccccc2F)o1	n	n	20731	n	n
O=C(Nc1cnccn1)c1ccncc1	n	n	24053	n	n
CN1C(=O)c2ccc(NC(=O)c3ccc(Cl)cc3Cl)cc2C1=O	x	x	x	n	x
O=C(O)CCc1ccc(-c2ccccc2)n1CC1CCCO1 (stereo not given)	n	n	n	n	n
O=S(=O)(c1ccc2ccccc2c1)N(CC(O)COCc1ccco1)c1ccccc1 (stereo not given)	n	n	23464	n	n
Clc1ccc(N2COC3c4cccc5cccc(c45)C32)cc1 (stereo not given)	n	n	22405	n	n
O=S(=O)(c1cccs1)N1CCN(c2ccccn2)CC1	n	n	22816	n	n
CCN(CC)C(=O)COn1c(SCC(=O)N(CC)CC)nc2ccccc2c1=O	n	n	19592	n	n
SMILES	Anthrax LF prot	BoNT-F LC inh	Bead autofluor	MazEF act	BoNT A protease
NNS(=O)(=O)c1ccc2c(c1)Cc1cc(S(=O)(=O)NN)ccc1-2	n	n	n	154.2	n
COc1ccc(-c2ccccc2)cc1NC(=O)C1(C)CCN1C(=O)C(C)C (stereo not given)	n	n	n	x	n
COc1cc(F)ccc1-c1csc(C(O)c2ccccc2)n1 (stereo not given)	n	n	n	x	n
Cc1ccc([N+](=O)[O-])cc1NC(=O)CCc1ccccc1	n	n	n	n	n
Cn1c(=O)oc2cc(S(=O)(=O)N3CCC(C(=O)N4CC=C(c5ccccc5)CC4)CC3)ccc21	n	n	n	n	n
CCCCCc1nnc(NC(=O)C2=COCCO2)s1	n	n	n	n	n
COc1ccc(S(=O)(=O)Oc2ccccc2C(=S)N2CCOCC2)cc1	n	n	n	x	n
COC(=O)C1=C(\O)CCCC/C=C\1C(=O)O	n	n	n	n	n
N#C/C(=C\c1cn(CCOc2ccccc2)c2ccccc12)C(=O)NCc1ccco1	n	n	n	n	n
COC(=O)CCc1c(C)c(C#N)c2nc3ccccc3n2c1N1CCCC1	n	n	22382	n	n
C=CCc1c(C)nc2cc(-c3ccc(C)cc3)[nH]n2c1=O	n	u	n	n	n
O=c1c(-c2nnc(SCc3ccc(Cl)cc3)o2)cccn1Cc1ccccc1	n	n	22587	n	n
